Data reported in PubChem BioAssay AID1159580 (chemical genetic matrix, 2015).
Screen size: about 5,500 compounds; about 2,000 (36%) were called active. Inconclusive results (about 18%) are left out. This is one part of the list. Values without a mark were called inactive. No stated cut-off is given here; in the data, active means normalized growth mostly below about 0.91 (no sharp cut-off); inconclusive means no clear call, values can overlap the other calls; inactive means mostly above about 0.92.

Experiment: chemical genetic growth profiling, strain panel (AID 1159580);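 further: tested at 20 µM; growth read once vehicle control cultures reached saturation at 30 °C; 1 = growth at the plate median or of vehicle wells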
Settings: growth OD

Q: What does the source list for `C[C@]12CCC3c4ccc(OC(=O)CCC(=O)O)cc4CCC3C1CCC2=O` (stereo partly specified)?
A: normalized growth (S. cerevisiae deletion strains, locus YAL013W, strain DEP1, stronger effect = lower value): 0.981; normalized growth (S. cerevisiae deletion strains, locus YBR021W, strain FUR4, stronger effect = lower value): 0.85; normalized growth (S. cerevisiae deletion strains, locus YBR229C, strain ROT2, stronger effect = lower value): 1.01; normalized growth (S. cerevisiae deletion strains, locus YCL029C, strain bik1, stronger effect = lower value): 0.97; normalized growth (S. cerevisiae deletion strains, locus YDL035C, strain GPR1, stronger effect = lower value): 0.871; normalized growth (S. cerevisiae deletion strains, locus YDL074C, strain BRE1, stronger effect = lower value): 0.872; normalized growth (S. cerevisiae deletion strains, locus YDL101C, strain DUN1, stronger effect = lower value): 0.999; normalized growth (S. cerevisiae deletion strains, locus YDL134C, strain PPH21, stronger effect = lower value): 1; normalized growth (S. cerevisiae deletion strains, locus YDL185W, strain tfp1, stronger effect = lower value): 0.951; normalized growth (S. cerevisiae deletion strains, locus YDL192W, strain arf1, stronger effect = lower value): 0.916 (active); normalized growth (S. cerevisiae deletion strains, locus YDR101C, strain arx1, stronger effect = lower value): 0.984; normalized growth (S. cerevisiae deletion strains, locus YDR150W, strain NUM1, stronger effect = lower value): 0.998; normalized growth (S. cerevisiae deletion strains, locus YDR162C, strain NBP2, stronger effect = lower value): 0.785 (active); normalized growth (S. cerevisiae deletion strains, locus YDR318W, strain mcm21, stronger effect = lower value): 0.926; normalized growth (S. cerevisiae deletion strains, locus YDR388W, stronger effect = lower value): 0.98; normalized growth (S. cerevisiae deletion strains, locus YDR502C, strain sam2, stronger effect = lower value): 0.933; normalized growth (S. cerevisiae deletion strains, locus YEL061C, strain CIN8, stronger effect = lower value): 1; normalized growth (S. cerevisiae deletion strains, locus YER110C, stronger effect = lower value): 0.965; normalized growth (S. cerevisiae deletion strains, locus YER155C, strain BEM2, stronger effect = lower value): 1.01; normalized growth (S. cerevisiae deletion strains, locus YER167W, strain BCK2, stronger effect = lower value): 0.944; normalized growth (S. cerevisiae deletion strains, locus YGL078C, strain dbp3, stronger effect = lower value): 1; normalized growth (S. cerevisiae deletion strains, locus YGL086W, strain mad1, stronger effect = lower value): 0.922 (active); normalized growth (S. cerevisiae deletion strains, locus YGL248W, strain PDE1, stronger effect = lower value): 1.01; normalized growth (S. cerevisiae deletion strains, locus YGR078C, strain PAC10, stronger effect = lower value): 0.949; normalized growth (S. cerevisiae deletion strains, locus YGR135W, strain pre9, stronger effect = lower value): 0.936; normalized growth (S. cerevisiae deletion strains, locus YGR229C, strain SMI1, stronger effect = lower value): 1.03; normalized growth (S. cerevisiae deletion strains, locus YGR252W, strain gcn5, stronger effect = lower value): 0.783; normalized growth (S. cerevisiae deletion strains, locus YHR030C, strain SLT2, stronger effect = lower value): 1; normalized growth (S. cerevisiae deletion strains, locus YHR079C, strain IRE1 (second series), stronger effect = lower value): 0.99; normalized growth (S. cerevisiae deletion strains, locus YHR094C, strain hxt1, stronger effect = lower value): 0.993; normalized growth (S. cerevisiae deletion strains, locus YHR129C, strain ARP1, stronger effect = lower value): 0.996; normalized growth (S. cerevisiae deletion strains, locus YHR200W, strain rpn10, stronger effect = lower value): 0.955; normalized growth (S. cerevisiae deletion strains, locus YIL066C, strain RNR3, stronger effect = lower value): 0.879; normalized growth (S. cerevisiae deletion strains, locus YIL073C, strain SPO22, stronger effect = lower value): 0.806; normalized growth (S. cerevisiae deletion strains, locus YIL125W, strain kgd1, stronger effect = lower value): 0.992; normalized growth (S. cerevisiae deletion strains, locus YIR030C, strain dcg1, stronger effect = lower value): 0.996; normalized growth (S. cerevisiae deletion strains, locus YJL095W, strain BCK1, stronger effect = lower value): 0.946; normalized growth (S. cerevisiae deletion strains, locus YJL134W, strain LCB3, stronger effect = lower value): 1.01; normalized growth (S. cerevisiae deletion strains, locus YJL168C, strain set2, stronger effect = lower value): 1; normalized growth (S. cerevisiae deletion strains, locus YJL187C, strain SWE1 (second series), stronger effect = lower value): 0.974; normalized growth (S. cerevisiae deletion strains, locus YJR043C, strain POL32, stronger effect = lower value): 0.911; normalized growth (S. cerevisiae deletion strains, locus YJR075W, strain HOC1, stronger effect = lower value): 0.968; normalized growth (S. cerevisiae deletion strains, locus YKL009W, strain mrt4, stronger effect = lower value): 0.884; normalized growth (S. cerevisiae deletion strains, locus YKL068W, stronger effect = lower value): 1; normalized growth (S. cerevisiae deletion strains, locus YKL085W, strain MDH1 (second series), stronger effect = lower value): 1.01; normalized growth (S. cerevisiae deletion strains, locus YKL085W, strain MDH1, stronger effect = lower value): 1.01; normalized growth (S. cerevisiae deletion strains, locus YKL190W, strain CNB1, stronger effect = lower value): 0.991; normalized growth (S. cerevisiae deletion strains, locus YKR001C, strain vps1, stronger effect = lower value): 0.836 (active); normalized growth (S. cerevisiae deletion strains, locus YLR039C, strain RIC1, stronger effect = lower value): 0.578 (active); normalized growth (S. cerevisiae deletion strains, locus YLR058C, strain SHM2, stronger effect = lower value): 0.985; normalized growth (S. cerevisiae deletion strains, locus YLR102C, strain apc9, stronger effect = lower value): 1.01; normalized growth (S. cerevisiae deletion strains, locus YLR262C, strain YPT6, stronger effect = lower value): 0.559 (active); normalized growth (S. cerevisiae deletion strains, locus YLR268W, strain sec22, stronger effect = lower value): 0.976; normalized growth (S. cerevisiae deletion strains, locus YLR330W, strain CHS5, stronger effect = lower value): 0.986; normalized growth (S. cerevisiae deletion strains, locus YLR342W, strain FKS1 (second series), stronger effect = lower value): 0.81; normalized growth (S. cerevisiae deletion strains, locus YLR371W, strain rom2, stronger effect = lower value): 0.97; normalized growth (S. cerevisiae deletion strains, locus YLR418C, strain cdc73, stronger effect = lower value): 0.914; normalized growth (S. cerevisiae deletion strains, locus YML016C, strain PPZ1, stronger effect = lower value): 0.985; normalized growth (S. cerevisiae deletion strains, locus YML032C, strain rad52, stronger effect = lower value): 0.903 (active); normalized growth (S. cerevisiae deletion strains, locus YML124C, strain tub3, stronger effect = lower value): 1; normalized growth (S. cerevisiae deletion strains, locus YMR078C, strain ctf18, stronger effect = lower value): 0.965; normalized growth (S. cerevisiae deletion strains, locus YMR223W, strain ubp8, stronger effect = lower value): 0.914; normalized growth (S. cerevisiae deletion strains, locus YMR263W, strain SAP30, stronger effect = lower value): 0.971; normalized growth (S. cerevisiae deletion strains, locus YMR307W, strain GAS1, stronger effect = lower value): 0.91; normalized growth (S. cerevisiae deletion strains, locus YNL067W, strain RPL9B, stronger effect = lower value): 0.944; normalized growth (S. cerevisiae deletion strains, locus YNL128W, strain TEP1, stronger effect = lower value): 0.995; normalized growth (S. cerevisiae deletion strains, locus YNL153C, strain GIM3, stronger effect = lower value): 1; normalized growth (S. cerevisiae deletion strains, locus YNL233W, strain BNI4, stronger effect = lower value): 0.989; normalized growth (S. cerevisiae deletion strains, locus YNL250W, strain rad50, stronger effect = lower value): 0.952; normalized growth (S. cerevisiae deletion strains, locus YNL271C, strain bni1, stronger effect = lower value): 0.964; normalized growth (S. cerevisiae deletion strains, locus YNL298W, strain CLA4, stronger effect = lower value): 0.886 (active); normalized growth (S. cerevisiae deletion strains, locus YNL307C, strain MCK1, stronger effect = lower value): 0.765 (active); normalized growth (S. cerevisiae deletion strains, locus YNL322C, strain KRE1, stronger effect = lower value): 0.992; normalized growth (S. cerevisiae deletion strains, locus YNR052C, strain pop2, stronger effect = lower value): 0.873 (active); normalized growth (S. cerevisiae deletion strains, locus YOL006C, strain TOP1, stronger effect = lower value): 0.787; normalized growth (S. cerevisiae deletion strains, locus YOL012C, strain htz1): 1.6; normalized growth (S. cerevisiae deletion strains, locus YOL147C, strain pex11, stronger effect = lower value): 0.978; normalized growth (S. cerevisiae deletion strains, locus YOR061W, strain CKA2, stronger effect = lower value): 0.993; normalized growth (S. cerevisiae deletion strains, locus YOR069W, strain VPS5, stronger effect = lower value): 1; normalized growth (S. cerevisiae deletion strains, locus YOR136W, strain idh2, stronger effect = lower value): 0.995; normalized growth (S. cerevisiae deletion strains, locus YOR144C, strain elg1, stronger effect = lower value): 0.986; normalized growth (S. cerevisiae deletion strains, locus YOR184W, strain ser1, stronger effect = lower value): 0.675 (active); normalized growth (S. cerevisiae deletion strains, locus YOR316C, strain cot1, stronger effect = lower value): 0.997; normalized growth (S. cerevisiae deletion strains, locus YPL055C, strain LGE1, stronger effect = lower value): 0.874; normalized growth (S. cerevisiae deletion strains, locus YPL241C, strain CIN2, stronger effect = lower value): 1; normalized growth (S. cerevisiae deletion strains, locus YPR119W, strain clb2, stronger effect = lower value): 1.01; normalized growth (S. cerevisiae deletion strains, locus YPR141C, strain kar3, stronger effect = lower value): 0.997; normalized growth (S. cerevisiae deletion strains, locus YPR163C, strain tif3, stronger effect = lower value): 0.961; normalized growth (S. cerevisiae deletion strains, locus YPR167C, strain met16, stronger effect = lower value): 0.998; normalized growth (S. cerevisiae deletion strains, strain wtn01, stronger effect = lower value): 0.929; normalized growth (S. cerevisiae strains, strain wild type, stronger effect = lower value): 0.95
